# Data from PubChem BioAssay (NCI).
# This is part of a sample that, as a whole, favours compounds with a hit. Of some 83,000 tested, about 20% had one in any assay.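 Interpretation: 100, growth as untreated; towards 0, rising growth inhibition; 0, no net growth; 0 to -100, cell death. Compounds scoring below 10 were considered active.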 Values without a mark were called inactive. Calls of active or inactive are those of the source.
# Experiments:
# Assay in all cases: NCI-60 one-dose screen, 48 h (100 = growth as untreated, 0 = no growth, -100 = all killed)
# Conditions in all cases: 10 µM unless noted
# SK-MEL-2 melanoma = tested on: SK-MEL-2 melanoma
# EKVX NSCLC = tested on: EKVX NSCLC
# SN12C renal = tested on: SN12C renal
# UO-31 renal = tested on: UO-31 renal
# TK-10 renal = tested on: TK-10 renal
# ACHN renal = tested on: ACHN renal
# A498 renal = tested on: A498 renal
# CCRF-CEM leukemia = tested on: CCRF-CEM leukemia
# MOLT-4 leukemia = tested on: MOLT-4 leukemia
# SR leukemia = tested on: SR leukemia
# OVCAR-8 ovarian = tested on: OVCAR-8 ovarian
# OVCAR-5 ovarian = tested on: OVCAR-5 ovarian
# OVCAR-4 ovarian = tested on: OVCAR-4 ovarian
# SK-OV-3 ovarian = tested on: SK-OV-3 ovarian
# IGROV1 ovarian = tested on: IGROV1 ovarian
# OVCAR-3 ovarian = tested on: OVCAR-3 ovarian
# HS 578T breast = tested on: HS 578T breast
# NCI/ADR-RES ovarian = tested on: NCI/ADR-RES ovarian
# RPMI-8226 leukemia = tested on: RPMI-8226 leukemia
SMILES,growth (SK-MEL-2 melanoma),growth (EKVX NSCLC) [%],growth (SN12C renal) [%],growth (UO-31 renal) [%],growth (TK-10 renal) [%],growth (ACHN renal),growth (A498 renal) [%],growth (CCRF-CEM leukemia),growth (MOLT-4 leukemia),growth (SR leukemia),growth (OVCAR-8 ovarian) [%],growth (OVCAR-5 ovarian) [%],growth (OVCAR-4 ovarian),growth (SK-OV-3 ovarian) [%],growth (IGROV1 ovarian) [%],growth (OVCAR-3 ovarian),growth (HS 578T breast) [%],growth (NCI/ADR-RES ovarian),growth (RPMI-8226 leukemia) [%]
CCOC(=O)c1cn2ncnc(Oc3ccc(NC(=O)NCCN4CCOCC4)c(Cl)c3)c2c1C,113%,96.3,95.8,80.8,98,99.5%,85.2,96.6%,106%,105%,101,96.4,96.3%,92.2,101,105%,91.4,101%,
N#CC1=C(N)Oc2c(sc3c(Br)cccc23)C1c1ccc(Br)cc1 (centres undefined),8.78% (active),45.6,25.8,36.3,54.6,56%,23.9,10.1%,7.14% (active),4.23% (active),36.1,56.3,48.9%,36,,-8.57% (active),14.1,2.32% (active),
Cc1cc(=O)oc2cc(OC(=O)CN3CCN(C)CC3)ccc12,106%,92.5,96.6,92.8,109,103%,97.2,98.7%,101%,,103,101,96.6%,107,115,105%,97.9,,103
O=c1c2cc(F)ccc2sc2c(N3CCNCC3)nc3ccccc3c12,103%,72.5,61.7,28.8,58.8,7.74% (active),30.3,-27.5% (active),-33.5% (active),-56.3% (active),11,73.1,-22.2% (active),84.4,48,-79.6% (active),46.3,18.7%,
CC(C)(C)NC(=O)C(OC(=O)c1cccc(Cl)c1)c1ccc(Cl)cc1 (centres undefined),96.1%,109,101,90.1,93.2,107%,83.1,103%,107%,103%,,94.5,105%,93.1,104,103%,110,101%,
COc1cc(C(=O)N2N=C(c3ccc(S(C)(=O)=O)cc3)CC2c2ccco2)cc(OC)c1OC (centres undefined),59.1%,86,92.5,18.6,106,48.5%,76.7,42%,41.5%,8.01% (active),,89.5,84.1%,84.3,,5% (active),74.9,63.1%,44.6
